Records with an inconclusive call do not appear. The source made the active and inactive calls. Calls follow the shape of the dose curve; as a rule, active = well fitted inhibition curve with a large enough effect; inconclusive = small, poorly fitted or top-dose-only effect; inactive = no such curve, though single readings can be large or run the other way.
Also: nearly all actives have a fitted effect of over 80% in size.
For activity change, negative = inhibition in this document: 0% is about no effect.
Potency is read from the fitted curve at half-maximal effect.

The target of the test is N-terminal Xaa-Pro-Lys N-methyltransferase 1 (Homo sapiens) (UniProt Q9BV86). Briefly: qHTS Assay for Inhibitors of N-terminal methyltransferase 1 (NTMT1): ThioGlo3 Assay Confirmatory Screen, Round 1. The note with it: NTMT1 SAHH-coupled ThioGlo3 fluorescence, 30 min; series mostly up to 56.8 µM; activity change, negative = inhibition: at the top concentration. Put shortly: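 Human NTMT1 at 125 nM was preincubated 1 min at room temperature with compounds at various concentrations or 1 uM RCC1-6 control. Substrate mix (100 uM SAM, 10 uM SAHH, 15 uM ThioGlo3) was added, and fluorescence (Ex 340/Em 450 nm) was read at start and after 30 min, normalized to background.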
N-terminal Xaa-Pro-Lys N-methyltransferase 1 (Homo sapiens), sequence (Q9BV86 whole entry, looked up): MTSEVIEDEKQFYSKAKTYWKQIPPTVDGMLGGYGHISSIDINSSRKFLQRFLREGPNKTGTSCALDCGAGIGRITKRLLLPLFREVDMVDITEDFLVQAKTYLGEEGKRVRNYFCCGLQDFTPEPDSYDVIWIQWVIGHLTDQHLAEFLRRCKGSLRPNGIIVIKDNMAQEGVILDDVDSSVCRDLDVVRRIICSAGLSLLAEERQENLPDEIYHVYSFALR
On the technique in general: In qHTS, concentration-response curves come from the screen itself.
For the molecule `COc1cc2nc(N3CCN(C)CC3)nc(N3CCOCC3)c2cc1OC`, the Potency is 21.5 µM (active).

As to `OC[C@H]1O[C@@H](n2cnc3c(NC4CCCC4)ncnc32)[C@H](O)C1O` (stereo partly specified), the “activity change, negative = inhibition” value is -31.9% (inactive).

With `COc1cc2nc(N3CCCCC3)nc(NC3CC3)c2cc1OC`, the Potency was 24.1 µM (active).

Regarding `CCN(CC)CCCOc1cc2nc(N3CCCN(C)CC3)nc(NC3CCN(C)CC3)c2cc1OC`, the Potency is 24.1 µM (active).

For the molecule `COc1cc2nc(N3CCCCC3)nc(NC3CCN(Cc4ccccc4)CC3)c2cc1OC`, the Potency is 21.5 µM (active).

On to `Nc1ncnc2c1ncn2[C@H]1O[C@@H](CSCC[C@@H](N)C(=O)O)[C@H](O)[C@@H]1O`, for which the “activity change, negative = inhibition” value is 1900% (inactive).

As to `COc1cc2c(NC3CCN(C(C)C)CC3)nc(N3CCCN(C)CC3)nc2cc1OCCOCCN(C)C`, the Potency is 24.1 µM (active).

With `COc1cc2c(NC3CCN(CC4CCCCC4)CC3)nc(N3CCCCCC3)nc2cc1OCCCN1CCCCC1`, the Potency was 24.1 µM (active).

For `C[C@H](Cc1ccccc1)Nc1ncnc2c1ncn2[C@@H]1O[C@H](CO)[C@@H](O)[C@H]1O`, the “activity change, negative = inhibition” value was 10.9% (inactive).

For the molecule `COc1cc2c(NC3CCN(C(C)C)CC3)nc(N3CCCN(C(C)C)CC3)nc2cc1OCCOCCN(C)C`, the Potency was 24.1 µM (active).

On to `CNc1ncnc2c1ncn2[C@@H]1O[C@H](COP(=O)(O)O)[C@@H](O)[C@H]1O`, for which the “activity change, negative = inhibition” value was -11.9% (inactive).

As for `CC(C)N(C[C@H]1O[C@@H](n2cnc3c(N)ncnc32)[C@H](O)[C@@H]1O)C1CC(CCc2nc3ccc(C(C)(C)C)cc3[nH]2)C1` (stereo partly specified), the “activity change, negative = inhibition” value was -13.7% (inactive).

For `Nc1ccnc2c1ncn2[C@@H]1O[C@H](CO)[C@@H](O)[C@H]1O`, the Potency was 2.71 µM (active).

For `OC[C@@H]1O[C@H](n2cnc3c(SCc4ccccc4)ncnc32)[C@H](O)[C@H]1O`, the “activity change, negative = inhibition” value was -1.57% (inactive).

`Nc1nc(Cl)nc2c1ncn2[C@@H]1O[C@H](CO)[C@H](O)[C@H]1O`: the “activity change, negative = inhibition” value was -11.3% (inactive).

For `COc1cc2c(NC3CCN(C(C)C)CC3)nc(N3CCCN(CC4CCCCC4)CC3)nc2cc1OCCCN1CCCCC1`, the Potency is 24.1 µM (active).

In the case of `Nc1ncnc2c1ncn2[C@@H]1O[C@H](CO)C[C@@H]1O`, the “activity change, negative = inhibition” value was 14% (inactive).

On to `Nc1nc(=S)c2ncn([C@@H]3O[C@H](CO)[C@@H](O)[C@H]3O)c2[nH]1`, for which the Potency was 18.8 µM (active).

As for `Nc1ncnc2c1ncn2[C@@H]1O[C@H](COP(=O)(O)O)[C@@H](O)[C@@H]1O`, the “activity change, negative = inhibition” value is 13.1% [at 27.4 µM] (inactive).

As to `COc1cc2c(NC3CCN(C(C)C)CC3)nc(N3CCCCC3)nc2cc1OCCOCCN(C)C`, the Potency is 27.1 µM (active).

`Nc1ncnc2c1ncn2[C@H]1O[C@@H](CO)[C@@H](O)[C@H]1N`: the “activity change, negative = inhibition” value is -7.61% (inactive).

`Nc1ncnc2c1ncn2C1O[C@H](COP(=O)(O)O)[C@@H](O)[C@H]1O` (stereo partly specified): the “activity change, negative = inhibition” value is -14.8% (inactive).

In the case of `COc1cc2c(NC3CCN(C)CC3)nc(N3CCCN(C)CC3)nc2cc1OCC1CCNCC1`, the Potency was 24.1 µM (active).

Consider `Nc1ncnc2c1ncn2[C@@H]1O[C@H](COP(=O)(O)OP(=O)(O)OP(=O)(O)O)[C@@H](O)[C@H]1O`, for which the “activity change, negative = inhibition” value was -14.1% (inactive).

As to `COc1cc2c(NC3CCN(C(C)C)CC3)nc(N3CCC(F)(F)CC3)nc2cc1OCCCN1CCCCC1`, the Potency is 6.81 µM (active).

For `C[C@H](Cc1ccccc1)Nc1ncnc2c1ncn2[C@@H]1O[C@H](CO)C(O)[C@H]1O` (stereo partly specified), the “activity change, negative = inhibition” value is 19.6% (inactive).

For `Nc1ncnc2c1ncn2[C@@H]1O[C@H](COP(=O)(O)OP(=O)(O)OP(=O)(O)OP(=O)(O)OC[C@@H]2O[C@H](n3cnc4c(N)ncnc43)[C@@H](O)C2O)C(O)[C@H]1O` (stereo partly specified), the “activity change, negative = inhibition” value was 15.1% (inactive).

`COc1cc2c(NC3CCN(C4CCCCC4)CC3)nc(N3CCCCCC3)nc2cc1OCCCN1CCCCC1`: the Potency is 24.1 µM (active).

As to `Nc1ncnc2c1ncn2[C@@H]1O[C@@H](CO)[C@H](O)[C@H]1O`, the “activity change, negative = inhibition” value is -16.7% (inactive).

`Nc1nc(Nc2ccccc2)nc2c1ncn2[C@@H]1O[C@@H](CO)[C@H](O)[C@H]1O`: the “activity change, negative = inhibition” value is 9.37% (inactive).

In the case of `Nc1nc(Nc2ccccc2)nc2c1ncn2[C@@H]1O[C@H](CO)C(O)[C@H]1O` (stereo partly specified), the Potency is 24.1 µM (active).

For the molecule `COc1cc2nc(N3CCN(C)CC3)nc(NCCCN(C)C)c2cc1OC`, the Potency was 27.1 µM (active).

For the molecule `COc1cc2c(NC3CCN(C(C)C)CC3)nc(N3CCCCCC3)nc2cc1OCCOCCN(C)C`, the Potency was 21.5 µM (active).

As to `COc1cc2c(NC3CCN(CC4CCCCC4)CC3)nc(N3CCCN(C)CC3)nc2cc1OCCCN1CCCCC1`, the Potency is 21.5 µM (active).

Regarding `Nc1ncnc2c1ncn2[C@@H]1O[C@H](CO)C(O)[C@H]1O` (stereo partly specified), the Potency is 1.36 µM (active).

Regarding `COc1cc2c(NC3CCN(C)CC3)nc(N3CCN(C)CC3)nc2cc1OCCCN(C)C`, the Potency is 24.1 µM (active).

Source of the values: PubChem BioAssay AID1347142 (National Center for Advancing Translational Sciences (NCATS), 2019).
